# High-throughput results as filed in PubChem BioAssay.
# A selection: hits, their analogues and other compounds. The true share with any hit is near 3.6%.
# mHTT CaM bind = disrupts binding of mutant huntingtin to calmodulin. 3.6% of 190,000 active. P42858. AlphaScreen His-mHTT/GST-CaM binding, luminescence. inhibition, % at 15 µM;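 also: 0% = both proteins with DMSO and 100% = one protein alone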
# Pf apPOL block = Pf-apPOL DNA polymerase inhibition; Recombinant Pf-apPOL, molecular beacon fluorescence, 1.5 h; inhibition, % at 10 µM; 0.25% of 210,000 active; AID 1794808
# The depositor's hits bear a star; i = inactive; nt = no result shown. Rule as the data show it: active = inhibition above about 50%; inactive = the rest.
SMILES,mHTT CaM bind,Pf apPOL block
Cn1cc2c3c(cccc31)CN(C(=O)c1cc(F)cc(F)c1)CC2,30,-1
COc1ccc(C=C2Oc3c(ccc4c3CN(C3CCS(=O)(=O)C3)CO4)C2=O)cc1 (stereo unspecified),15,0
CC(C)C(=O)Nc1ccc(C(=O)NCCNS(=O)(=O)N(C)C)cc1,-17,-1
CC(C)C1C(=O)N(Cc2cn(CC3CCCCC3)nn2)CCS(=O)(=O)N1Cc1ccc(-c2ccncc2)cc1 (stereo unspecified),54*,-2
COc1ccc(C2CC(c3cccc(C)c3)=NN2C(=O)CN2CCOCC2)cc1 (stereo unspecified),66*,-3
Cc1nc(Nc2ccc(NC(=O)Nc3ccc(F)cc3F)cc2)cc(-n2ccnc2)n1,-2,-4
CCc1ccc(C2CC(c3ccccc3Cl)Nc3nc(N)nn32)cc1 (stereo unspecified),52*,-4
CN(CC(=O)Nc1ccc(S(N)(=O)=O)cc1)c1nc2ccccc2s1,3,-13
N/C(=N\OC(=O)N1CCOCC1)c1cccnc1,i,1
COc1cc(/C=N/O)c([N+](=O)[O-])cc1OC,i,nt
COCCn1cc2c3c(cccc31)CN(C(=O)Nc1cccc(F)c1)CC2,3,1
CCC(=O)N1CCCC(c2ccnc(Nc3cccc(C)c3)n2)C1 (stereo unspecified),57*,-5
COc1cccc(C2C3=C(Nc4ncnn42)c2ccccc2OC3c2ccccc2F)c1 (stereo unspecified),5,7
COc1cc(NC(=O)CCCn2cnc([N+](=O)[O-])n2)c(OC)cc1Cl,3,-3
O=C(c1ccccc1Br)N1CCC(c2nnc(-c3ccc(F)cc3)o2)CC1,-8,-3
N=C1S/C(=C\c2ccc(-c3ccccc3C(=O)O)o2)C(=O)N1c1nccs1,74*,-5
Cc1csc(-c2nnc(NC(=O)COc3ccccc3F)o2)c1,17,-22
CCCCNc1ncnc2c1c(-c1ccccc1)cn2-c1ccccc1,38,0
C=CCc1ccc(OCC(O)CN2CCN(c3ccc(OC)cc3)CC2)c(OC)c1 (stereo unspecified),51*,-3
CC1(C)OCC2(CO1)CN(C(=O)CN1C(=O)CCC1=O)C2,-6,-6
Cc1ccc(C(=O)O)cc1N=Cc1cc([N+](=O)[O-])cc([N+](=O)[O-])c1O,-3,-4
Clc1nc(NCCN2CCOCC2)nc(Nc2ccc(I)cc2)n1,4,-1
CCc1ccc(C(=O)N2CCC(n3c(-c4ccco4)nc4cccnc43)C2)cc1 (stereo unspecified),76*,0
O=C(Nc1ccc2c(c1)OCO2)C1CCCN(c2cn[nH]c(=O)c2)C1 (stereo unspecified),63*,-2
CS(=O)(=NC(=O)c1ccc(-c2ccccn2)s1)c1ccc(Cl)cc1 (stereo unspecified),nt,-8
SMILES,mHTT CaM bind,Pf apPOL block
Cc1oc2ccn(Cc3ccc(F)cc3)c(=O)c2c1C(=O)N1CCCCC1,59*,1
Nc1ccc(CCc2nc3ccc(N)cc3[nH]2)cc1,4,-10
O=C(CN(c1cccc(C(F)(F)F)c1)S(=O)(=O)c1ccccc1)Nc1ccc(Cl)cc1,88*,0
CN1c2ccc(Cl)cc2C(=O)NC12CCN(C(=O)NC1CCCCC1)CC2,-11,10
CC1=CC(=NS(=O)(=O)c2cccc([N+](=O)[O-])c2)C=CC1=O,84*,-7
O=C1C=CC(=O)N1c1ccc(Oc2cccc(Oc3ccc(N4C(=O)C=CC4=O)cc3)c2)cc1,91*,-6
CCC(C)NC(=O)N1CCC(N2CCN(Cc3ccc(C)cc3)C2=O)CC1 (stereo unspecified),1,-1
COc1cccc(CNC(=O)N2CC3CCCN3c3ccccc32)c1 (stereo unspecified),66*,0
Cc1nn(C(=O)c2cccs2)c(C)c1Sc1ccc(Br)cc1,4,-4
Cc1ccc(C(=O)N2CCC(CCNC(=O)c3ccc(F)cc3)CC2)cc1,5,-1
CCOc1sc2nc(C)n(CC(=O)N3CCC(C)CC3)c(=O)c2c1C,6,-4
O=C1c2ccccc2C(=O)N1Cn1cc(-c2cccc(C(F)(F)F)c2)nn1,-3,2
COc1ccc(OC)c(CNc2ccc(F)c(Cl)c2)c1,30,-1
CCN(C(=O)CN1C(=O)c2ccccc2C1=O)c1ccccc1,98*,-1
O=C(O)c1cccc(N2N=C(C(F)(F)F)/C(=C/c3ccc(-c4ccccc4[N+](=O)[O-])o3)C2=O)c1,37,4
CC1(C)C2CCC1(C)C(OCC(O)CN1CCN(c3ccccc3)CC1)C2 (stereo unspecified),52*,0
CN(C)c1ccc(C(=O)N2CCCC(c3ccnc(Nc4ccc(F)cc4)n3)C2)cc1 (stereo unspecified),88*,-3
O=C(CN1C(=O)S/C(=C\c2c(Cl)cccc2Cl)C1=O)Nc1cc([N+](=O)[O-])ccc1O,61*,-19
O=C(NC1CC1)c1csc(N2CCN(c3ccc(F)cc3)CC2)n1,4,-2
COc1ccc(NC(=O)C2CCCN(c3cn[nH]c(=O)c3)C2)cc1OC (stereo unspecified),7,8
Cc1cc(C)nc(S(=O)CC(O)COCc2ccccc2)n1 (stereo unspecified),-1,1
COc1ccc(C2CN(S(=O)(=O)c3cccc(C)c3)CCN2C)cc1 (stereo unspecified),4,1
COc1ccc(-c2cn3c(C(=O)Nc4ccc5c(c4)OCCO5)csc3n2)cc1,-12,-4
